Shown are actives, neighbours in structure and some others; about 2.1% of the full set was active somewhere.
HIF activator: HIF pathway transcriptional activation; U2OS HRE-luciferase reporter, luminescence; normalized: DMSO 0%, desferrioxamine 100%; activation, % at 7.5 µM (by protocol); 0.32% of 300,000 active;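 active = mean activation of at least 10% of the iron chelator positive control signal, with at least half of replicates also reaching 10%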
aSyn 5UTR inh: 5' untranslated region of α-synuclein, MLPCN primary screen; 0.82% of 300,000 active; AID 1813; inhibition, % (tested at 7.5 µM); alpha-synuclein 5'UTR reporter, inhibitor activity; in the data active = inhibition above about 60%;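 note: H4 neuroglioblastoma cells stably carrying SNCA 5'UTR luciferase fusion; 0% = DMSO wells and 100% = positive control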
KLF5 inh: inhibitors of KLF5 expression; 0.23% of 290,000 active; AID 1700; inhibition, % at 5 µM; DLD-1 KLF5 promoter-luciferase reporter, luminescence;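 active = inhibition above a per-plate limit of that plate's mean compound inhibition plus 3 SD, cut at about 60% in these data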;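 note: 0% = DMSO wells and 100% = LY294002 at 200 µM; higher means less KLF5 promoter-driven luciferase light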
Platelet DG rel: platelet dense granule release activity | human platelet-rich plasma, SFLLRN dense granule ATP release, luminescence | inhibition, %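 (compounds screened at 7.5 µM in platelet-rich plasma)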 | 0.22% of 300,000 active | AID 1663;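 active = mean replicate score, as percent of positive control, at or above 50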
Wee1 degr inh: blocks degradation of human Wee1 kinase. P30291. HeLa Luc-Wee1K328M stability, luciferase luminescence; 100% = proteasome inhibitor MG132 effect. reporter increase, % at 5 µM. 1.2% of 220,000 active. AID 1321;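 active = activation above the mean of all tested compounds plus 3 SD, set per screening run, cut at about 8.8% in these data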;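 note: cells exposed to compound for 20 h before luminescence read; 0% = DMSO alone and 100% = MG132 at 30 µM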
Target sequence (P30291 whole entry K328M): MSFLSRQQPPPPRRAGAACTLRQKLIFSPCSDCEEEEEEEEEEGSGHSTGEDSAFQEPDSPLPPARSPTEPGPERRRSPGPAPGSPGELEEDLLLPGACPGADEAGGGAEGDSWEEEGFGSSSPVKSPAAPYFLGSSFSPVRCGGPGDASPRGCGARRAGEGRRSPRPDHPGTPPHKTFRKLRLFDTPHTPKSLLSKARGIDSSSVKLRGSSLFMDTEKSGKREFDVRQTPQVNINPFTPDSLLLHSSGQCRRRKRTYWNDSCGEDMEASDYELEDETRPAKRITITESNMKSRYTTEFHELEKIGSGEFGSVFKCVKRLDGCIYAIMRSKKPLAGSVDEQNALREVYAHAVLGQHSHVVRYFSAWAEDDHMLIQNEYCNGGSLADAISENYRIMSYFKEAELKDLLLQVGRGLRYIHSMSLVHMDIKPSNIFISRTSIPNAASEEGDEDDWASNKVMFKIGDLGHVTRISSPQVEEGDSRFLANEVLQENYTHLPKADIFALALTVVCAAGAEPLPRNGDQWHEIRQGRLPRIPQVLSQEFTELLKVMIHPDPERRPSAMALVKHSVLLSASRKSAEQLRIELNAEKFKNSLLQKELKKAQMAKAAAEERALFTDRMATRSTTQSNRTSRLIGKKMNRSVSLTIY
Starred values were filed as active, the others as inactive.

O=C1C=C(c2ccccc2)C(=O)N1Nc1ccccc1 was read as HIF activator 1, aSyn 5UTR inh -14, KLF5 inh -8, Platelet DG rel 61* and Wee1 degr inh -3.
`Oc1ccc(F)c2cccnc12` gave HIF activator 0, aSyn 5UTR inh -21, KLF5 inh 10, Platelet DG rel -4 and Wee1 degr inh -2.
`COc1cccc(/C=N/NC(=O)CSCC(=O)Nc2ccccc2)c1O` gave HIF activator 17*, aSyn 5UTR inh 43, KLF5 inh 32, Platelet DG rel 4 and Wee1 degr inh -1.
`COc1ccc(O)c(C(=O)CC(=O)c2ccccc2C)c1` gave HIF activator 1, aSyn 5UTR inh -100, KLF5 inh -167, Platelet DG rel 2 and Wee1 degr inh 8.9*.
`CCn1c2ccccc2c2cc(NC(=O)CSc3nnc(-c4cccc(Cl)c4)o3)ccc21` gave HIF activator 0, aSyn 5UTR inh -53, KLF5 inh -17, Platelet DG rel 61* and Wee1 degr inh -3.
N#Cc1nc(-c2ccc(Cl)cc2)oc1NCC1CCCO1 (centres undefined) was read as HIF activator 3, aSyn 5UTR inh -58, KLF5 inh -57, Platelet DG rel 6 and Wee1 degr inh 11*.
O=S(=O)(Nc1ccc(-c2ccc3nncn3n2)cc1)c1ccccc1Cl was read as HIF activator -1, aSyn 5UTR inh 10 and Platelet DG rel 61*.
COc1ccc(C(=O)N/N=C(\c2ccccc2)c2ccccn2)cc1 was read as HIF activator 49*, aSyn 5UTR inh 107*, KLF5 inh 25, Platelet DG rel -4 and Wee1 degr inh 2.
`COCCCNC(=S)N1CCC(NC(=O)c2ccco2)CC1` gave HIF activator 0, aSyn 5UTR inh 2, KLF5 inh -9, Platelet DG rel 4 and Wee1 degr inh -3.
`CCOC(=O)/C(=N/Nc1ccc(Cl)cc1)Sc1nnnn1-c1ccc(C)cc1` gave HIF activator 0, aSyn 5UTR inh -13, KLF5 inh -11, Platelet DG rel 12 and Wee1 degr inh 11*.
`FC(F)Oc1ccc(NC(=S)Nc2ccc3cn[nH]c3c2)cc1` gave HIF activator 9.8*, aSyn 5UTR inh -22, KLF5 inh -29, Platelet DG rel 1 and Wee1 degr inh -1.
`Cc1ccccc1N1CC(C(=O)Nc2ccc(S(=O)(=O)N3CCOCC3)cc2)CC1=O` (centres undefined) gave HIF activator 0, aSyn 5UTR inh -13, KLF5 inh -23 and Platelet DG rel 6.
COc1ccc(CCNCc2cc(C)n(-c3ccc(OC)cc3)c2C)cc1 was read as HIF activator -37, aSyn 5UTR inh 0, KLF5 inh 8 and Platelet DG rel -6.
CC(=O)C(Sc1ncnc2sc3c(c12)CCCC3)C(C)=O was read as HIF activator 0, aSyn 5UTR inh -16, KLF5 inh -3, Platelet DG rel 7 and Wee1 degr inh -1.
Screening Cc1ncc(CN2CCCC(C(=O)Nc3ccc(-c4cccc(F)c4)cc3)C2)n1C (centres undefined) returned HIF activator 0, aSyn 5UTR inh -39, KLF5 inh -48 and Platelet DG rel 15.
Screening O=C(CN1CCCc2ccccc21)N/N=C/c1c(O)ccc2ccccc12 returned HIF activator 16*, aSyn 5UTR inh 18, KLF5 inh -2, Platelet DG rel -7 and Wee1 degr inh -1.
CCCN1CCc2c(sc(NC(=O)CCS(=O)(=O)c3ccccc3)c2C(=O)OC)C1 was read as HIF activator 0, aSyn 5UTR inh -10, KLF5 inh -17 and Platelet DG rel 11.
CCOc1ccc(-c2cc(CCCC(=O)NCCc3ccccc3)no2)cc1 was read as HIF activator -3, aSyn 5UTR inh 62*, KLF5 inh -15, Platelet DG rel -1 and Wee1 degr inh 1.
For CCCC(=O)n1nc(-c2ccc(C)cc2)nc1NCc1ccco1 the results were HIF activator 3, aSyn 5UTR inh -88, KLF5 inh -68, Platelet DG rel 2 and Wee1 degr inh 10*.
For Cc1cccc(/N=C/c2sc3ccccc3c2O)n1 the results were HIF activator 2, aSyn 5UTR inh -32, KLF5 inh -41, Platelet DG rel 51* and Wee1 degr inh 2.
`O=C(Nc1ccc(NC(=O)c2ccco2)nc1)c1ccco1` gave HIF activator -4, aSyn 5UTR inh 1, KLF5 inh -60, Platelet DG rel 15 and Wee1 degr inh 0.
CC(COc1ccccc1Cc1ccccc1)N1CCCCC1 (centres undefined) was read as HIF activator 0, aSyn 5UTR inh -32 and Platelet DG rel -3.
`O=c1[nH]c2c(s1)C=Nc1ccccc1N2` gave aSyn 5UTR inh -48, KLF5 inh -24, Platelet DG rel 77* and Wee1 degr inh -1.
COCCNC(=O)[C@H](C)[C@H]1C[C@]1(C)[C@H](NC(=O)OCc1ccccc1)c1ccccc1 was read as HIF activator 1, aSyn 5UTR inh 3, KLF5 inh -19, Platelet DG rel 4 and Wee1 degr inh 9.1*.
O=C(CN1C(=O)S/C(=C/c2cccn2-c2ccc(O)cc2)C1=O)N1CCCC1 was read as HIF activator -2, aSyn 5UTR inh -5, KLF5 inh -13 and Platelet DG rel 10.
`O=C(c1ccccc1)c1ccc2cc(O)ccc2c1` gave HIF activator 3, aSyn 5UTR inh -231, KLF5 inh -154 and Platelet DG rel 71*.
Clc1ccc(CN=C2Nc3ccccc3CS2)cc1 was read as HIF activator 5, aSyn 5UTR inh -182, KLF5 inh -109, Platelet DG rel 1 and Wee1 degr inh 8.8*.
`CCCC(=O)NC(c1ccccc1Cl)c1c(O)ccc2ccccc12` (centres undefined) gave HIF activator 0, aSyn 5UTR inh 6, KLF5 inh -14, Platelet DG rel -4 and Wee1 degr inh -1.
`CCOC(=O)c1c(C)[nH]c(C)c1S(=O)(=O)N1CCN(c2ccc(F)cc2)CC1` gave aSyn 5UTR inh 5, KLF5 inh 0 and Platelet DG rel -4.
`O=C(NCc1ccccn1)c1ccc(CNS(=O)(=O)c2ccc(F)cc2)cc1` gave HIF activator 0, aSyn 5UTR inh -7, KLF5 inh 11, Platelet DG rel -4 and Wee1 degr inh 5.
For CC(C)C[C@H](NC(=O)C1CCN(C(=O)[C@H](Cc2ccccc2)NC(=O)OC(C)(C)C)CC1)C(=O)O the results were HIF activator -1, aSyn 5UTR inh 24, KLF5 inh -8 and Platelet DG rel 0.
For COc1cc(/C=C/C(=O)NC(C)CCc2ccccc2)cc(OC)c1OC (centres undefined) the results were HIF activator 0, aSyn 5UTR inh -3, KLF5 inh -15, Platelet DG rel 12 and Wee1 degr inh 11*.

High-throughput results: PubChem, several laboratories
